Test results as given in PubChem BioAssay AID1822 (The Scripps Research Institute Molecular Screening Center, 2009).
Where “and” joins values, the source holds several entries; their conditions need not be identical. Identical values can stand only once. About 3,500 (1.2%) of roughly 290,000 compounds were called active. This excerpt belongs to a sample that is enriched for actives. A number with no mark means an inactive call.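 Rule for the calls: active = inhibition above the campaign mean inhibition over all tested compounds plus 3 SD (cut at about 28% in these data); inactive = the rest.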

Test system: M18 aspartyl aminopeptidase (Plasmodium falciparum 3D7)
Assay: inhibition of P. falciparum M18 aminopeptidase – biochemical, QFRET, recombinant enzyme, primary screen (AID 1822);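 note: 0% = plate median of test compound wells and 100% = 2 mM ZnCl2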
Settings: recombinant PfM18AAP, H-Glu-NHMec fluorogenic cleavage; at 7.35 µM; stronger effect = higher value

Compound | inhibition
COc1ccc(Br)cc1/C=N/n1c(C)nnc1C | 0.59%
O=C(c1cc2cc(Br)cc(Br)c2oc1=O)N1CCOCC1 | -1.08%
CC(=O)Nc1ccc(N2CCOCC2)c(C(=O)Nc2cccc(C)c2)c1 | 4.11%
COc1ccc(-c2csc(NC3OC(=O)c4ccccc43)n2)cc1 (centres undefined) | 3.33%
CCN1CCN(C(=O)C2CCN(S(=O)(=O)c3cc(Cl)ccc3Cl)CC2)CC1 | -5.08%
O=C(NC(=S)Nc1ccc(S(=O)(=O)N2CCOCC2)cc1)c1ccccc1[N+](=O)[O-] | 2.44%
COC(=O)NNC1=CC(=O)CC(C)(C)C1 | 9.27%
O=C(CSc1ncn[nH]1)N/N=C/c1ccc(F)cc1 | 21.1%
Cc1ccc2nc(-c3cccc(Br)c3)cc(C(=O)Nn3cnnc3)c2c1 | 60.7% (active)
Cc1nnc(N/N=C/c2cccs2)[nH]c1=O | 0.78%
Oc1ccc(-c2csc(Nc3cccnc3)n2)cc1 | 55.7% (active)
Cc1ccnc(NC(=O)C2CCN(S(=O)(=O)c3c(C)c(C)cc(C)c3C)CC2)c1 | 3.42%
O=C(O)c1ccccc1-c1ccccc1C(=O)Nc1ccccc1Br | -9.93%
COc1cc(C2C(C(=O)c3ccco3)=C(O)C(=O)N2c2cc(C)on2)ccc1OCc1ccccc1 (centres undefined) | 1.75%
Cc1ccc(OCC(=O)Nc2ccc(NC(=O)c3cccs3)cc2)c(C)c1 | 2.4%
COC(=O)c1c(C)oc2ccc(N(C(=O)Oc3ccccc3)S(=O)(=O)c3ccccc3)cc12 | -12.4%
C=CCNC(=S)NNc1ncnc2sc3c(c12)CC(C)(C)OC3 | 30.1% (active)
Cc1occc1C(=O)N/N=C/c1ccc(-c2cccc([N+](=O)[O-])c2)o1 | 9.99%
Cc1c(C)n(Cc2ccc(Cl)cc2)c2ccc(C(=O)NCCCN3CCOCC3)cc12 | -3.58%
Cc1ccc2c(c1)sc1ncc(NC(=O)c3ccccc3)c(=O)n12 | -1.31%
OC(c1ccc(Cl)cc1)C(CN1CCOCC1)c1ccccc1 (centres undefined) | 1.27%
O=C(NCc1cccnc1)C12CC3CC(CC(C3)C1)C2 | -7.72%
COc1ccc(CCOC(=O)CNC(=O)c2ccc(Cl)cc2Cl)cc1 | 2.28%
O=C(NNC(=O)c1ccc(Cl)cc1Cl)c1cccs1 | -2.06%

Compound | inhibition
CC(C)(C)c1ccc(CN2C(=O)c3ccccc3S2(=O)=O)cc1 | 7.13%
CCCOc1ccc(C2NC(=O)NC(c3ccccc3)=C2C(C)=O)cc1OCC (centres undefined) | -0.97%
O=C(CCN1c2ccccc2Sc2ccccc21)Nc1ccccc1 | 6.09%
COc1ccccc1NC(=O)c1ccc(N2CC3CC(C2)c2cccc(=O)n2C3)c(NC(=O)c2cccnc2)c1 (centres undefined) | 29.5% (active)
O=S(=O)(Nc1ccccc1Br)c1cccs1 | -3.63%
CC1CCC(NS(=O)(=O)c2ccc3c(c2)n(C)c(=O)c(=O)n3C)CC1 (centres undefined) | -14%
COc1cc(/C=N/NC(=O)Cc2ccccc2)cc(OC)c1OC | 0.54%
CC(C)(C)c1ccc(C(CC(=O)O)NS(=O)(=O)Cc2ccccc2)cc1 (centres undefined) | -3.96%
Cc1cc(F)ccc1NC(=S)NCCc1ccccc1 | -8.4%
COC(=O)c1ccccc1Sc1c(/C=N/OCc2ccc(Cl)cc2)c(C(F)(F)F)nn1C | 2.22%
CCOc1ccc(OCC)c(NC(=O)CCS(=O)(=O)c2ccc(C)cc2)c1 | -4.08%
O=C(Nn1c(-c2ccccc2)nc2ccccc2c1=O)c1ccc([N+](=O)[O-])cc1 | -0.32%
Cc1cc2oc(=O)cc(CN(C)Cc3ccc(OC(F)F)cc3)c2cc1Cl | -5.26%
CCOc1ccc(-n2c(O)c(/C=N/Nc3nc(C)cc(C)n3)c3ccccc3c2=O)cc1 | 26.7%
Cc1c(CN2CC[C@@H](N3CCN(c4ccccn4)CC3)[C@H](O)C2)[nH]c2ccc(F)cc12 | 9.87%
COc1ccc(NC(=O)ON=C2c3ccccc3-c3ccccc32)cc1 | -2.03%
Cc1cc(NC(=O)CCC(=O)N(Cc2ccccc2)C(C(=O)NC2CCCC2)c2ccc(C)o2)no1 (centres undefined) | 8.33%
CN(CC(=O)NCCN1CCOCC1)S(=O)(=O)c1ccc(F)cc1 | -0.36%
CC1CCN(C(=O)CCc2nnc3ccc(NCc4ccco4)nn23)CC1 | 23.2%
Cc1cc(NC(=O)CSc2nnc(-c3ccc(Cl)s3)o2)no1 | 21.4%
CCn1c(CNS(=O)(=O)c2ccc(Cl)cc2)n[nH]c1=S | 31.8% (active)
COc1cc(/C=N/NC(=S)Nc2cccnc2)cc(OC)c1O | 44.8% (active)
CSc1nccc(NC(=O)c2ccc(C(C)(C)C)cc2)n1 | -0.09%
CC1CCN(C(=O)c2ccc(CSc3ccc(Cl)cc3)cc2)CC1 | -3.98%

Compound | inhibition
CC(C)=C(NC(=O)c1ccccc1)C(=O)N/N=C(\C)c1ccccc1O | -2.21%
O=C(C1CCCO1)N1CCN(S(=O)(=O)c2ccc(Br)cc2)CC1 (centres undefined) | -7.44%
COc1ccc(N/C=C(\C2OC(=O)c3ccccc32)[N+](=O)[O-])cc1 (centres undefined) | 38.8% (active)
CCOC(=O)c1ccc(NC(=S)N2CCN(c3ccccn3)CC2)cc1 | 0.52%
COc1ccc(Cl)cc1NC(=O)CN1CCN(C(=O)N2CCOCC2)CC1 | -7.2%
Cc1c(CC(=O)N2CCN(C(=O)C3COc4ccccc4O3)CC2)c(=O)oc2c(O)c(O)ccc12 (centres undefined) | 56.5% (active)
COc1ccc(/C=C(\C#N)C(=O)ONC2=NCCCCC2)cc1 | 3.59%
O=c1[nH]n(-c2ccc([N+](=O)[O-])cc2)c(=O)c2ccccc12 | 34.9% (active)
NC(=O)c1c(NC(=O)CSc2nnc(-c3ccco3)n2N)sc2c1CCCC2 | 34.4% (active)
[2H]C(CCOS(N)(=O)=O)c1ccccc1 (centres undefined) | -1.1%
COc1ccc(C(=O)NNC(=O)c2cnccn2)cc1[N+](=O)[O-] | 28.7% (active)
Cc1cnc(NC(=O)CSc2nnc(C)s2)s1 | -8.35%
CCOc1ccccc1-c1cc(C(=O)N/N=C(\C)c2cccnc2)c2ccccc2n1 | 1.07%
Cc1nc(N=C(N)N)nc2c(C)cccc12 | 3.01%
Cc1ccc(CN(Cc2cccnc2)C(=S)Nc2cccc(Cl)c2C)cc1 | -8.48%
O=C(c1cnc(Cl)c(Cl)c1)N1CCN(S(=O)(=O)c2ccc(F)cc2)CC1 | -8.29%
Cc1cc(C)n2nc(CNS(=O)(=O)c3c(F)c(F)c(F)c(F)c3F)nc2n1 | 2.95%
Cc1cc(C(=O)N/N=C/c2ccc(O)c([N+](=O)[O-])c2)c(C)n1-c1ccc(F)cc1 | 1.56%
O=C(N/N=C/c1ccc(O)c(O)c1)C1c2ccccc2Oc2ccccc21 | 66.5% (active)
O=S(=O)(c1ccc(-c2ccno2)s1)N1CCCCC1 | 11%
O=C(Cn1c[n+](CC(=O)c2ccc([N+](=O)[O-])cc2)cn1)c1ccc([N+](=O)[O-])cc1 | 50.9% (active) and 63.7% (active)
Cc1nnc(N/N=C/c2ccccn2)[nH]c1=O | 8.17%
Cc1onc(C(=O)NN)c1-c1csc(COc2ccccc2)n1 | -8.62%
O=C(CN1CCN(c2ccc(F)cc2)CC1)Nc1ccccc1 | -7.36%

Compound | inhibition
COc1cccc(NC(=O)Nc2nnc(N3CCCCC3C)s2)c1 (centres undefined) | 0.21%
Cn1cc[n+](C)c1COc1ccc(C=O)cc1 | -14%
O=C(O)c1ccccc1-c1ccccc1C(=O)NCCc1ccccc1 | 0.27%
Cc1nc2ccccc2nc1N/N=C/c1ccc(O)cc1O | 31.6% (active)
CCCCN(Cc1ccccc1)C(=O)C1CCN(Cc2sccc2C)CC1 | 10.9%
Cc1[nH][nH]c(=O)c1N=Nc1ccccc1 | -5.94%
Cc1nc2ccc(S(=O)(=O)NCC(=O)NCCN3CCCCC3C)cc2s1 (centres undefined) | -0.01%
Cc1ccc(NC(=O)c2c(NC(=O)CCC(=O)O)sc3c2CCCCC3)cc1 | 36.1% (active)
COc1ccc(C(=O)CSc2nnc(COc3ccccc3)n2Cc2ccco2)cc1 | -6.68%
COC(=O)/C=C\C(=O)Nc1cccc([N+](=O)[O-])c1 | -7.77%
Cc1ccnc(N2CCCC(C(=O)NC3CC3)C2)n1 (centres undefined) | 0.97%
COc1ccc(C)cc1Nc1nc(-c2c(C)[nH]c3ccccc23)cs1 | -5.8%
CSc1ccc(S(=O)(=O)N2CCC(C(=O)NCCc3ccccc3)CC2)cc1 | 0.01%
Cc1nc2sc(C(=O)c3ccccc3)c(N)c2c2c1CCCC2 | 1.45%
CC1C/C(=N/NC(=O)c2cccs2)CC(C)(C)C1 (centres undefined) | -19.4%
O=C(/C=C/Nc1ccccc1OC(F)(F)F)C(F)(F)F | -3.52%
Brc1ccccc1/C=N/Nc1nc2ccccc2o1 | -0.38%
Clc1ccc(N/N=C/c2cccs2)nn1 | 31.6% (active)
COc1cc(C2/C(=C(\O)c3ccc4c(c3)CC(C)O4)C(=O)C(=O)N2Cc2ccco2)ccc1O (centres undefined) | 45.6% (active)
CC(C)CCN(C(=O)c1csnn1)C(C(=O)NC1CCCC1)c1ccccc1 (centres undefined) | 5.8%
CC(=O)Nc1cccc(C(=O)OCN2C(=O)c3ccccc3C2=O)c1 | 1.1%
CSc1nc2ccccc2c(=O)n1Cc1ccc(F)cc1 | 4.37%
